Data on 19 molecules can be found in PubChem BioAssay.

Each structure is given as a SMILES string. Several values for one entry are separate records, joined by “and”; a condition that tells them apart may be missing. Identical values can stand only once. Activity calls are given as the source filed them. Cut-off read from the data, not from the text of the source, unless noted: active = parasite load remaining mostly below about 12% (no sharp cut-off); inactive = mostly above about 10%.

A short description of assay [1]: glutamate transport activators, MN-1 cells, MN-1 cell line (AID 1612).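 Note: tested at 1 µM final; 0% = mean of DMSO vehicle wells on each plate; positive means more glutamate uptake than control and negative means less.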 To be noted: MN-1 motor neuron cells, stronger effect = higher value.
The nature of assay [2]: GFP-Q80 aggregate reduction, neuronal-like cells, cell-based, NGF-treated PC12, GFPQ80 (AID 1614).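 Note: lower means fewer inclusions and 0 means no inclusions at all.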 The conditions noted are these: PC12 NGF-treated GFP-polyQ80 inclusion reduction.
Assay [3] in a line: 75Q-TubH aggregate inhibition, S. cerevisiae, yeast (AID 1616). The conditions noted are these: S. cerevisiae 75Q-TubH polyglutamine aggregation suppression; stronger effect = higher value.
Assay [4] can be described thus: compounds altering viability of human ES cells (AID 493140; call rule not given here;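 note: cells exposed to compounds for four days before counting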). To be noted: human embryonic stem cell survival screen; stronger effect = higher value.
A short description of assay [5]: P. berghei load reduction in hepatocytes – cell-based, HepG2, luciferase luminescence, HepG2 viability, primary screen (AID 624349).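 Note: 100% = mean of DMSO negative control wells on the same plate.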 The conditions noted are these: P. berghei liver stage in HepG2, luciferase luminescence, concentration not given here; parasite load remaining: stronger effect = lower value; viability: measured here: HepG2 viability without parasites.
Assay [6] in a line: Wnt pathway potentiators raising nuclear beta-catenin – imaging, WNT3A-conditioned medium, mouse C2C12, NPC library, primary screen (AID 1117326; in the data active = nuclear beta-catenin stimulation mostly above about 4.2%, no sharp cut-off; inactive = mostly below about 10%; note: reference of the scale not given here). The conditions noted are these: stronger effect = higher value.

Regarding `CCCCN(CCCC)CCCOC(=O)c1ccc(N)cc1`, the glutamate uptake change in assay [1] is -0.54%. Also, in assay [2], the inclusion score was 2. Further, the aggregation suppression score in assay [3] amounted to 1.28. For the same molecule, the survival in assay [4] was 2.17 (inactive). In addition, the parasite load remaining in assay [5] was 67.1% (inactive) and 96% (inactive) and 39.6% (inactive). Moreover, the viability in assay [5] was 98.6% and 79.9% and 102%. Besides, the nuclear beta-catenin stimulation in assay [6] (at 10 µM) is 0.5% (inactive); in assay [6] (stimulation, at 2 µM) it was 1.7%.

As to `O=C(O)c1ccccc1C(=O)Nc1ccc(S(=O)(=O)Nc2nccs2)cc1`, the glutamate uptake change in assay [1] was 2.49%. The molecule further registered an inclusion score in assay [2] of 2. This molecule came in with an aggregation suppression score in assay [3] of 1.17. Also, the survival in assay [4] was 11.2 (inactive). In addition, the parasite load remaining in assay [5] is 89% (inactive) and 53.5% (inactive) and 22.8% (inactive). Besides, the viability in assay [5] is 103% and 81.4% and 87.5%. For the same molecule, the nuclear beta-catenin stimulation in assay [6] (at 10 µM) is 0.8% (inactive); in assay [6] (stimulation, at 2 µM) it was 0.7%.

In the case of `CC(C(=O)O)c1ccc(C(=O)c2cccs2)cc1` (centres undefined), in assay [1], the glutamate uptake change was 15.6%. In assay [2], this molecule yielded an inclusion score of 2. The same molecule showed an aggregation suppression score in assay [3] of 0.589. Also, the survival in assay [4] is 6.67 (inactive). In assay [5], the parasite load remaining was 81.3% (inactive) and 117% (inactive) and 42.2% (inactive); the viability is 105% and 68.4% and 94.1%. Moreover, the nuclear beta-catenin stimulation in assay [6] (at 10 µM) was -2.4% (inactive). The nuclear beta-catenin stimulation in assay [6] (stimulation, at 2 µM) is -0.7%.

Turning to `Cc1cc(CC(=O)O)n(C)c1C(=O)c1ccc(Cl)cc1`, the glutamate uptake change in assay [1] was -4.24%. In addition, in assay [2], the inclusion score was 2. Besides, in assay [3], the aggregation suppression score stood at 0.565. The survival in assay [4] was 3.5 (inactive). Further, the parasite load remaining in assay [5] was 103% (inactive) and 101% (inactive) and 54.3% (inactive). In assay [5], the viability was 94.3% and 67.7% and 106%. For the same molecule, the nuclear beta-catenin stimulation was -0.6% (inactive) in assay [6] (at 10 µM) and 1.7% in assay [6] (stimulation, at 2 µM).

For the molecule `OCC(O)CN1CCN(c2ccccc2)CC1` (centres undefined), the glutamate uptake change in assay [1] came to 0.23%. In assay [2], this molecule came in with an inclusion score of 2. Also, the aggregation suppression score in assay [3] is 1.04. Moreover, in assay [4], the survival is 19.2 (inactive). Also, in assay [5], the parasite load remaining is 36.8% (inactive) and 188% (inactive) and 98.1% (inactive); the viability was 50.7% and 71.2% and 93.7%. Further, the nuclear beta-catenin stimulation in assay [6] (at 10 µM) is -1.5% (inactive). The nuclear beta-catenin stimulation in assay [6] (stimulation, at 2 µM) stood at 0.8%.

Regarding `CCCCOc1ccc(OCCCN2CCOCC2)cc1`, in assay [1], the glutamate uptake change is 6.69%. For the same molecule, the inclusion score in assay [2] worked out at 2. For the same molecule, the aggregation suppression score in assay [3] was found to be 1.24. Also, the survival in assay [4] is 2 (inactive). Further, in assay [5], the parasite load remaining is 92% (inactive) and 117% (inactive) and 30.7% (inactive); the viability was 109% and 67.4% and 85.2%. Further, in assay [6] (at 10 µM), the nuclear beta-catenin stimulation was 1.4% (inactive). Moreover, in assay [6] (stimulation, at 2 µM), the nuclear beta-catenin stimulation came out at 0.4%.

`CC(=O)OCC(COC(C)=O)OC(C)=O`: the glutamate uptake change in assay [1] is -13.9%. In assay [2], the inclusion score was determined as 2. This molecule displayed an aggregation suppression score in assay [3] of 1.25. Besides, the parasite load remaining in assay [5] was 142% (inactive) and 56.1% (inactive). For the same molecule, the viability in assay [5] was 73.5% and 86.5%. Also, the nuclear beta-catenin stimulation in assay [6] (at 10 µM) was 0.2% (inactive); in assay [6] (stimulation, at 2 µM), 3.4%.

Take `O=C(N[C@H](CO)[C@H](O)c1ccc([N+](=O)[O-])cc1)C(Cl)Cl`: in assay [1], the glutamate uptake change is 7.27%. In assay [2], this molecule yielded an inclusion score of 2. Moreover, the aggregation suppression score in assay [3] came to 1.2. Besides, in assay [5], the parasite load remaining is 29.9% (inactive) and 25.5% (inactive); the viability is 46.7% and 63%. For the same molecule, the nuclear beta-catenin stimulation in assay [6] (at 10 µM) was -0.9% (inactive). Also, the nuclear beta-catenin stimulation in assay [6] (stimulation, at 2 µM) is -0.3%.

For `CCC(=O)c1c(O)cc(O)cc1O`, the glutamate uptake change in assay [1] is -10.7%. Also, the inclusion score in assay [2] was found to be 2. In assay [3], this molecule returned an aggregation suppression score of 1.29. Besides, the parasite load remaining in assay [5] was 100% (inactive). In addition, in assay [5], the viability amounted to 70.3%. For the same molecule, the nuclear beta-catenin stimulation was 1.8% (inactive) in assay [6] (at 10 µM) and 2% in assay [6] (stimulation, at 2 µM).

For the molecule `C=CCc1ccc(O)c(OC)c1`, the glutamate uptake change in assay [1] was -8.45%. For the same molecule, the inclusion score in assay [2] amounted to 2. The aggregation suppression score in assay [3] came to 1.76. Also, the parasite load remaining in assay [5] was 91.2% (inactive) and 49.1% (inactive). Also, in assay [5], the viability was 77.2% and 96.4%. Also, the nuclear beta-catenin stimulation is 1.1% (inactive) in assay [6] (at 10 µM) and 4.6% in assay [6] (stimulation, at 2 µM).

Regarding `CC(=O)Nc1ccccc1`, the glutamate uptake change in assay [1] was 3.38% and -12.1%. In assay [2], the inclusion score came to 2. Besides, in assay [3], the aggregation suppression score is 1.6 and 1.51. For the same molecule, the parasite load remaining in assay [5] was 92.8% (inactive) and 37.4% (inactive). Also, in assay [5], the viability was 71.9% and 93.5%. In addition, the nuclear beta-catenin stimulation in assay [6] (at 10 µM) was 5.2% (inactive); in assay [6] (stimulation, at 2 µM) it was 1.4%.

Regarding `Nc1nccs1`, the glutamate uptake change in assay [1] was 28.6%. The inclusion score in assay [2] worked out at 2. In assay [3], this molecule showed an aggregation suppression score of 1.04. In assay [5], the parasite load remaining is 56.3% (inactive) and the viability was found to be 97.8%. In addition, in assay [6] (at 10 µM), the nuclear beta-catenin stimulation was -1.6% (inactive). For the same molecule, the nuclear beta-catenin stimulation in assay [6] (stimulation, at 2 µM) came out at 0.3%.

For `O=C(O)P(=O)(O)O`, in assay [1], the glutamate uptake change was -1.79%. Further, the inclusion score in assay [2] turned out to be 2. Further, the aggregation suppression score in assay [3] was 1.5. In assay [5], the parasite load remaining is 127% (inactive) and 15.8% (inactive); the viability is 69.2% and 92.6%. Further, in assay [6] (at 10 µM), the nuclear beta-catenin stimulation is 0.2% (inactive). Further, the nuclear beta-catenin stimulation in assay [6] (stimulation, at 2 µM) was -0.8%.

For the molecule `CCCOc1ccc2nc(NC(=O)OC)[nH]c2c1`, the glutamate uptake change in assay [1] was -36.6%. In addition, the inclusion score in assay [2] is 2. Further, the aggregation suppression score in assay [3] was 0.918. Also, in assay [5], the parasite load remaining is 150% (inactive) and 18.1% (inactive) and 53.4% (inactive); the viability is 91% and 99.5% and 84%. Besides, the nuclear beta-catenin stimulation in assay [6] (at 10 µM) was 77% (active). Besides, in assay [6] (stimulation, at 2 µM), the nuclear beta-catenin stimulation was 60.9%.

For the molecule `CC(=O)Oc1cccc(O)c1`, in assay [1], the glutamate uptake change is -3.14%. In assay [2], this molecule came in with an inclusion score of 2. The aggregation suppression score in assay [3] amounted to 0.901. In assay [5], the parasite load remaining was 139% (inactive) and 53% (inactive); the viability was 92.8% and 100%. In addition, in assay [6] (at 10 µM), the nuclear beta-catenin stimulation is 0.7% (inactive). For the same molecule, in assay [6] (stimulation, at 2 µM), the nuclear beta-catenin stimulation amounted to 2%.

As for `NC(=O)c1ccccc1O`, the glutamate uptake change in assay [1] was found to be 8.07%. The inclusion score in assay [2] stood at 2. The aggregation suppression score in assay [3] was determined as 1.02. Besides, in assay [5], the parasite load remaining is 47.6% (inactive) and 47.5% (inactive). For the same molecule, the viability in assay [5] was 78.6% and 92.9%. For the same molecule, the nuclear beta-catenin stimulation in assay [6] (at 10 µM) is 0.9% (inactive); in assay [6] (stimulation, at 2 µM), 0.5%.

In the case of `O=C(CCBr)N1CCN(C(=O)CCBr)CC1`, in assay [1], the glutamate uptake change amounted to 17.8%. In assay [2], this molecule had an inclusion score of 2. This molecule registered an aggregation suppression score in assay [3] of 0.931. Besides, the parasite load remaining in assay [5] is 146% (inactive) and 41.7% (inactive). The viability in assay [5] was 86.4% and 105%. Moreover, the nuclear beta-catenin stimulation in assay [6] (at 10 µM) is 1.4% (inactive); in assay [6] (stimulation, at 2 µM), 1.7%.

For the molecule `CN1CCCN=C1COC(=O)C(O)(c1ccccc1)C1CCCCC1` (centres undefined), the glutamate uptake change in assay [1] is 10.4%. Further, the inclusion score in assay [2] amounted to 2. Moreover, the aggregation suppression score in assay [3] is 1.26. Also, in assay [5], the parasite load remaining was 69.1% (inactive) and 57.9% (inactive); the viability is 80.4% and 101%. Moreover, the nuclear beta-catenin stimulation in assay [6] (at 10 µM) is 3% (inactive). In addition, the nuclear beta-catenin stimulation in assay [6] (stimulation, at 2 µM) came out at 1.9%.

Consider `O=C(O)c1ccccc1O`, for which the glutamate uptake change in assay [1] stood at 15.9%. This molecule returned an inclusion score in assay [2] of 2. In assay [3], this molecule returned an aggregation suppression score of 0.863. Besides, in assay [5], the parasite load remaining was 90.3% (inactive) and 39.7% (inactive); the viability was 79.5% and 93.6%. In addition, the nuclear beta-catenin stimulation in assay [6] (at 10 µM) was 0.5% (inactive). Besides, the nuclear beta-catenin stimulation in assay [6] (stimulation, at 2 µM) is -0.8%.
